Compound activity as filed in PubChem.
KCNQ2 inh: KCNQ2 (rat) channel inhibition | O88943 | CHO-K1 KCNQ2, FluxOR thallium flux, 20 min; hits give low values | B-score at 10 µM | 1.1% of 310,000 active;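 active = fluorescence ratio B-score at most minus 3 library SDs, with starting brightness B-score within 2 library SDs, cut at about -5.5 in these data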
KCNQ2 pot: potentiators of rat KCNQ2 potassium channel | CHO-K1 KCNQ2, FluxOR thallium flux fluorescence; hits give high values | O88943 | AID 2239 | 0.54% of 310,000 active | B-score at 10 µM;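 active = fluorescence ratio B-score at least 3 SD of library B-scores, with initial fluorescence B-score within 3 of them, cut at about 5.3 in these data; same plate scores as AID 2156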;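 also: B-score of peak minus minimum over baseline fluorescence ratio after K+ and Tl+ stimulus; positive B-score means potentiation of KCNQ2 with more thallium influx and brighter signal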
Of the large screens only hits and unclear results are named; the others gave an inactive call. Hits are enriched below; roughly 1.6% of the tested compounds scored in any of these assays.

O=C(COC(=O)C1(c2ccccc2F)CCCC1)NCc1ccc2c(c1)OCO2	KCNQ2 inh -7.1
Clc1cccc(N/N=C(\Cc2nc3ccccc3[nH]2)c2ccccc2)c1	KCNQ2 inh -6.3
Cc1cc(OCc2cc(C(=O)N(C)C(C)c3ccccn3)no2)cc(C)c1Cl (stereo not given)	none (no result: KCNQ2 pot)
CCOC(=O)c1sc(NC(=S)NC(=O)c2ccco2)nc1C	KCNQ2 pot 5.7
CCc1noc(C)c1C(=O)N1CCCSC1=Nc1ccccc1C(C)C	KCNQ2 inh -5.7
c1ccc(OCCCCN2CCCCC2)cc1	none (no result: KCNQ2 pot)
CSc1nc2ccccc2c(=O)n1C1CCOC(C)(C)C1 (stereo not given)	none (no result: KCNQ2 pot)
CN(C)CCCn1c(SCC(=O)N2c3ccccc3Sc3ccccc32)nc2ccccc2c1=O	KCNQ2 inh -6.4
OC(CNCC1CCCO1)Cn1c2ccccc2c2ccccc21 (stereo not given)	none (no result: KCNQ2 pot)
Cn1c(SCC(=O)OCc2ccccc2)nnc1-c1ccco1	none (no result: KCNQ2 pot)
CCOC(=O)CC1(NC(=O)c2cc(COc3cccc(OC)c3)on2)CCCCC1	KCNQ2 inh -7.01
Cc1ccccc1-c1nc(C#N)c(N2CCC(C)CC2)o1	KCNQ2 inh -8.1
CC1CCC(NC(=O)CCS(=O)(=O)c2ccc3c(c2)CC(C)N3C(=O)C2CC2)CC1 (stereo not given)	none
Cc1ccccc1Cn1nc(C)c(NC(=O)c2sc3ccccc3c2Cl)c1C	none
C=CCOCC(O)Cn1c(N2CCCC2)nc2c1c(=O)[nH]c(=O)n2C (stereo not given)	none
Cc1cccc2c1cnn2C(=O)CCC(=O)NCc1ccc(F)cc1	none
Cc1ccc(S(=O)(=O)N(C)c2ccc(C(=O)N(CC(C)C)C3CCS(=O)(=O)C3)cc2)cc1 (stereo not given)	none
CCOC(=O)N(NC(=O)C(O)(C(C)C)C(C)C)c1ccccc1	none (no result: KCNQ2 pot)
CCOC(=O)c1sc(NN=C(C(=O)OC)C(=O)OC)c(C(=O)OCC)c1C	KCNQ2 pot 5.7
O=S(=O)(c1cccc(F)c1)N1CCc2sccc2C1c1ccc(OC(F)(F)F)cc1 (stereo not given)	KCNQ2 inh -5.9
Cc1ccc(C(C[N+](=O)[O-])n2nc(C)cc2C)cc1 (stereo not given)	KCNQ2 inh -7.4
O=C(Nc1nc2n(n1)C(c1ccccc1)CC(c1ccc(Cl)cc1)N2)c1ccco1 (stereo not given)	KCNQ2 inh -7.2
CC(/C=N/NC(=O)c1ccccc1F)c1ccccc1 (stereo not given)	none
COCC(C)NS(=O)(=O)c1ccc(C(=O)NC(Cc2ccccc2)c2ccccc2)cc1 (stereo not given)	KCNQ2 inh -7.78
CCc1nc(SCC(=O)Nc2cc(C)on2)c2c(=O)n(C)c(=O)n(C)c2n1	none
CCN(Cc1ccccc1)C(=O)CCc1nc(CN2CCN(C(=O)c3ccc([N+](=O)[O-])cc3)CC2)no1	none (no result: KCNQ2 pot)
CCOc1ccc2nc(N3C(=O)/C(=C/c4ccccc4)NC3=S)sc2c1	KCNQ2 pot 20
Cc1oc(-c2ccccc2F)nc1CN1CCC(C(=O)NC2CCCc3ccccc32)CC1 (stereo not given)	KCNQ2 inh -7.3
COc1ccc(-c2n(Cc3ccccc3)c3ccccc3[n+]2Cc2ccccc2)cc1	KCNQ2 inh -6
CCn1nc(C(=O)OC(C(=O)c2c[nH]c3ccccc23)c2ccccc2)c2ccccc2c1=O (stereo not given)	KCNQ2 inh -8
COc1ccc(C(=O)Nc2ccc(C(=O)N3CCCCC3C)cc2)c(OC)c1OC (stereo not given)	none (no result: KCNQ2 pot)
COc1ccc(NC(=O)Cn2nc(C(=O)O)c3ccccc3c2=O)cc1OC	none
CCOC(=O)N1CCN(CC(O)COc2ccccc2C(C)C)CC1 (stereo not given)	none
CCOC(=O)c1cnc(N2CCN(c3ccccc3)CC2)[nH]c1=O	none
CCc1cc2c(=O)[nH]c(-c3ccccn3)nc2s1	KCNQ2 pot 11
Cc1ccc(-c2nc(C)sc2CC(=O)OCC(=O)Nc2ccc(F)c(Cl)c2)cc1	none (no result: KCNQ2 pot)
N#Cc1nc(Cc2cccc3ccccc23)oc1N1CCN(c2ccccc2)CC1	none (no result: KCNQ2 pot)
S=c1nc(C2CCCCC2)[nH]c2ccccc12	none (no result: KCNQ2 pot)
COc1ccc(NC(=O)c2cc(OC)c(OC)c(OC)c2Br)cc1OC	none
CCC(C)c1ccc(OCc2ccc(C(=O)O)o2)cc1 (stereo not given)	none (no result: KCNQ2 pot)
O=C(N/N=C/c1cccc(Oc2ccccc2)c1)c1cccc(Br)c1	none (no result: KCNQ2 pot)
COC(=O)c1cn(NC(=O)c2cc([N+](=O)[O-])ccc2F)c(=O)c2ccccc12	none (no result: KCNQ2 pot)
CCc1ccc2c(CN3CCc4ccccc43)cc(=O)oc2c1	KCNQ2 inh -5.6
Cc1ccc(NC(=O)c2cccs2)cc1	none
COc1ccc(NC(=O)CCc2nnc3ccc(N4CCC5(CC4)OCCO5)nn23)cc1	none
O=C(NCC(c1cccs1)N1CCOCC1)c1ccccc1NS(=O)(=O)c1cc([N+](=O)[O-])ccc1Cl (stereo not given)	none (no result: KCNQ2 pot)
O=C(COC(=O)C12CC3CC(CC(Br)(C3)C1)C2)Nc1ccc2[nH]c(=O)[nH]c2c1	none
CC(Oc1ccc(F)cc1)C(=O)Nc1ccccc1N1CCCCC1 (stereo not given)	KCNQ2 inh -7.73
O=C(COc1ccccc1)NC(NC(=S)Nc1ccccc1O)C(Cl)(Cl)Cl (stereo not given)	KCNQ2 inh -6.18
Cc1ccccc1OC1C(=O)N(Cc2ccc3c(c2)OCO3)C1c1sccc1C (stereo not given)	KCNQ2 inh -6
COc1cccc(C(=O)N2CCN(Cc3ccccn3)CC2)c1	none (no result: KCNQ2 pot)
O=C(Nc1ccc(Cl)cc1)C1C2CCCCC21 (stereo not given)	none (no result: KCNQ2 pot)
CC(C)[C@H](NC(=O)NC1CCCc2ccccc21)C(=O)O (stereo not given in full)	none (no result: KCNQ2 pot)
CCOC(=O)N1CCN(C(=O)COC(=O)CNC(=O)c2ccc(C)cc2)CC1	none
C=CCn1c(COc2ccccc2)nnc1SCC(=O)N/N=C/c1cc(Cl)ccc1O	KCNQ2 inh -6.37
O=C(CN1CCOCC1)NN=C1CCCCCCCCCCC1	none
Cc1ccc(-n2nc3c(=O)n(CC(=O)NCCC4=CCCCC4)nc(C)c3c2C)cc1	none
COc1ccc2nc(C)c3c(c2c1)OC(C(C)(Cl)Br)C3 (stereo not given)	none (no result: KCNQ2 pot)
COc1ccc(-c2cc(C(=O)N3CCN(c4ccccc4F)CC3)c3ccccc3n2)c(OC)c1	KCNQ2 inh -8
O=C1NC2(Nc3ccccc31)C(=O)Nc1ccc(Br)cc12 (stereo not given)	KCNQ2 inh -6.24
CCOC(=O)c1cc(C)n(S(=O)(=O)c2ccc(C)cc2)c1C	KCNQ2 inh -6.56
Cc1nnc(SCC(=O)Nc2ccc(O)cc2)c2ccccc12	KCNQ2 inh -5.63
COc1ccc(N2CCN(C(CNC(=O)C3CCCCC3)c3ccco3)CC2)cc1 (stereo not given)	none (no result: KCNQ2 pot)
C(=N\N(c1ccccc1)c1ccccc1)/c1ccccn1	KCNQ2 inh -6.2
C[C@@H](NC(=O)[C@@H]1Cc2ccccc2CN1C(=O)OC(C)(C)C)C(=O)NC1CCCC1	none
COc1ccccc1-c1nnc(Nc2nc3c(OC)cccc3s2)o1	none (no result: KCNQ2 pot)
Fc1ccccc1NC(=S)Nc1ccc(CN2CCOCC2)cc1	none (no result: KCNQ2 pot)
C[C@@H](CN1C2=NC[C@H](Cc3ccc(O)cc3)N2C[C@H]1Cc1ccc(O)cc1)NC(=O)CCC1CCCCC1	none (no result: KCNQ2 pot)
Cc1ccc2nc(SCC(=O)c3cc(C)n(C)c3C)[nH]c2c1	none (no result: KCNQ2 pot)
CCN1C(=O)/C(=C/C2=Cc3ccccc3OC2C)SC1=S (stereo not given)	none (no result: KCNQ2 pot)
COc1cc(N/N=C(\C)c2ccc(O)c(C)c2)nc(-c2ccccc2)n1	none (no result: KCNQ2 pot)
Cc1ccccc1-c1nnn(CC(=O)Nc2ccc3c(c2)OCCO3)n1	none
O=C(O)c1cc([N+](=O)[O-])c(NCCC2=CCCCC2)c([N+](=O)[O-])c1	none
CC(=O)NC(=S)Nc1sc2c(c1C(N)=O)CCC(C)C2 (stereo not given)	none
N#Cc1ccccc1S(=O)(=O)N1CCN(CC(=O)NC(=O)NC2CCCCC2)CC1	none (no result: KCNQ2 pot)
O=C(NCC(c1ccco1)N1CCc2ccccc21)c1ccccc1F (stereo not given)	none (no result: KCNQ2 pot)
